# Compound activity deposited in PubChem by National Center for Advancing Translational Sciences (NCATS).
# A selection: hits, their analogues and other compounds. The true share with any hit is near 3%.
# S16 viability: Cell viability qHTS assay in S16 Pmp22-F2sN cells. Potency, µM (top dose mostly 57.5 µM), hits mostly cytotoxic. S16 Pmp22-F2sN Schwann cells viability, CellTiter-Glo, 24 h. 43,000 compounds, 0.48% hits; further: nearly all actives have a fitted effect of over 65% in size
#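 Viability was measured by CellTiter-Glo luminescence (15 min, room temperature). This followed 24 h at 37 °C of compound exposure (23 nL pin transfer) in S16 Pmp22-F2sN Schwann cells, 500-1,000 per well.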
# p53null 39C kill: qHTS Screen for Compounds that Selectively Target Cancer Cells with p53 Mutations: Cytotoxicity of p53 Null Cells at the Nonpermissive Temperature. Potency, µM (series often up to 46.1 µM), hits mostly cytotoxic. 55,000 compounds, 0.97% hits. AID 904, 2007. H1299 p53-null (neo) cells, 39C, ATPlite viability, 24 h; further: nearly all actives have a fitted effect of over 50% in size
#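 ATP-luminescence viability readout (ATPlite, 20 min RT) after 24 hr compound treatment at 39C of H1299-neo or H1299-p53A138V cells; titration up to 46 uM; normalized to DMSO and 100 uM tamoxifen; Hill-fit AC50.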
# p53null 32C tox: qHTS Screen for Compounds that Selectively Target Cancer Cells with p53 Mutations: Cytotoxicity of p53 Null Cells at the Permissive Temperature; H1299-neo p53 null cells, ATP luminescence, 24 h, 32C; Potency, µM (titrated, usually from 46.1 µM), actives largely listed as cytotoxic; 55,000 compounds, 0.62% hits; AID 903, 2007; further: nearly all actives have a fitted effect of over 55% in size
#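 Cells lacking p53 (H1299-neo) are plated at 600 per well and allowed to settle overnight at 37C. Test compounds (up to 46 uM) are added and held 24 hours at 32C, then ATP is quantified by luminescence.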
# SKOV3 invasion: Primary qHTS assay for Inhibitors of ovarian cancer metastasis using an organotypic tumor microenvironment (TME) model | SKOV3ip1-GFP adhesion/invasion on 3D omental model, fluorescence | 46,000 compounds, 0.1% hits | Potency, µM (titrated, usually from 45.8 µM), usual class: inhibitors; further: nearly all actives have a fitted effect of over 65% in size
#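 Adhesion/invasion was scored as fixed GFP-labeled SKOV3ip1 cell counts (488/509 nm), normalized to DMSO and tomatine controls. Cancer cells in serum-free medium, with four compound doses (0.36-46 umol/L), sat 2 hr at RT then 16 hr at 37 C on a 48 hr fibroblast/mesothelial/ECM culture.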
# PMP22 txn prim: Cell-based coincidence reporter assay to measure PMP22 gene transcription in S16 Pmp22-F2sN cells - Primary screen. S16 Pmp22-F2sN Schwann cells (luciferase reporters placed in the Pmp22 gene), FLuc/NLuc coincidence luminescence, 24 h. Potency, µM (doses to about 57.5 µM), actives largely listed as inhibitors. 43,000 compounds, 2% hits. AID 1508649, 2021; active means clear falling dose curves in both reporters; inconclusive means both reporters move, but less clearly or upward; inactive means either reporter flat; the % is the NLuc reporter signal
#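 Rat S16 Pmp22-F2sN cells, 500-1,000/well in phenol red-free DMEM + 10% FBS, compound-treated 24 h (37C, 5% CO2). Luminescence: FLuc read, Stop&Glo added, NLuc read.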
# pS6 MEF inh: Acumen qHTS Assay for Inhibitors of the mTORC1 Signaling Pathway in MEF (Tsc2-/-, p53-/-) Cells: Sytravon. Tsc2-/- p53-/- MEF, phospho-rpS6 immunofluorescence/PI, 24 h. Potency, µM (doses to about 38.3 µM), usual class: inhibitors. 44,000 compounds, 0.78% hits. AID 493208, 2011; further: nearly all actives have a fitted effect of over 50% in size
#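 Immunofluorescence of rpS6 phosphorylation in Tsc2-/-, p53-/- MEFs after 24 h compound exposure, normalized to propidium iodide signal. Activity is expressed as % positive cells, thresholded with 7.5 nM rapamycin.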
# A number is an active result; i = inactive; ? = inconclusive; nt = no result shown; [ ] = another dose, or the depositor's remark. Unless noted, the call rests on the fitted dose curve; in most records, active means well fitted curve in the direction sought with a large enough effect; inconclusive means small, poorly fitted or top-dose-only effect, or another doubt; inactive means no such curve, though single readings can be large; an effect the other way counts as inactive or inconclusive.
SMILES,S16 viability,p53null 39C kill,p53null 32C tox,SKOV3 invasion,PMP22 txn prim,pS6 MEF inh
CCOCCCNC(=O)c1ccc(-n2c(-c3ccccc3)cc3c2CCCC3)cc1,?,i,i,i,?,i
CN1CCC(COc2cnc(-c3cccc(Cn4nc(-c5cccc(C#N)c5)ccc4=O)c3)nc2)CC1,nt,nt,nt,i,nt,nt
COC(=O)c1ccc(NC(=O)CC2Nc3cc(C)c(C)cc3NC2=O)cc1 (centres undefined),i,i,i,4.5µM,i,i
c1ccc(-c2cc(-c3ccccc3)c3c(n2)-c2ccccc2OC3)cc1,i,nt,nt,i,i,i
O=C(Nc1ccc(Br)cc1)c1ccc(F)c(S(=O)(=O)NC2CCCCCC2)c1,?,i,i,?,?,i
CC(C)C[C@H](NC(=O)c1cc2ccccc2s1)C(=O)N1CCN(C(=O)[C@H](CO)NS(=O)(=O)c2ccc(Cl)cc2Cl)CC1,nt,nt,nt,i,nt,nt
O=C(c1ccc(CS(=O)c2ccccc2Cl)o1)N1CCN(c2cccc(Cl)c2)CC1 (centres undefined),i,?,i,i,?,?
CC1=C(C(=O)Nc2ccc(C)cc2C)C(c2cc(Br)ccc2F)n2ncc(C(=O)Nc3ccc(C)cc3)c2N1 (centres undefined),?,?,i,i,?,2.93µM
COc1ccc(CNC(=O)Cn2c(=O)nc(-c3ccccc3F)c3cc(Cl)ccc32)cc1,i,i,i,11.2µM,?,i
c1ccc2c(-c3cnn4cc(-c5ccc(N6CCNCC6)cc5)cnc34)ccnc2c1,nt,nt,nt,23.5µM,nt,nt
COc1ccc(S(=O)(=O)Nc2cccnc2Nc2ccc(O)cc2)cc1,nt,nt,nt,i,nt,nt
O=C(N/N=C/c1cccs1)c1ccc(NC(=O)c2ccccc2Cl)cc1,nt,i,nt,nt,nt,nt
O=C(N/N=C/c1cccs1)c1ccc2c(c1)OCO2,nt,i[1.84 µM],2.8µM,nt,nt,nt
Cc1cccc(C)c1NC(=O)Cn1c(=O)n(Cc2ccc(C(=O)NCc3ccco3)cc2)c(=O)c2sccc21,i,?,?,i,?,?
CCOc1ccc(-c2nonc2NC(=O)c2oc3cc(Br)ccc3c2C)cc1,?,?,?,i,9.5µM,i
CCC(C)CCCCC(=O)N[C@@H](CCN)C(=O)NC(C(=O)N[C@H](CCN)C(=O)N[C@@H]1CCNC(=O)C([C@@H](C)O)NC(=O)[C@@H](CCN)NC(=O)[C@@H](CCN)NC(=O)[C@@H](CC(C)C)NC(=O)[C@H](Cc2ccccc2)NC(=O)[C@H](CCN)NC1=O)[C@@H](C)O (some centres undefined),nt,nt,nt,i,nt,nt
CC=C(C)C(=O)O[C@H]1C(C)=C[C@]23C(=O)[C@@H](C=C(CO)[C@@H](O)[C@]12O)[C@H]1[C@@H](C[C@H]3C)C1(C)C,nt,nt,nt,i,nt,nt
CCCCNC(=O)c1c(C)oc2ncn(CC(C)C)c(=O)c12,?,i,i,i,11µM,i
CCc1ccc(-n2c(SCc3ccccc3Cl)nc3[nH]ncc3c2=O)cc1,?,18µM,?,?,?,i
Cc1cccc(C(=O)Nc2nc3c(s2)CCCC3)c1,i,12.6µM,12.6µM,i,i,i
CCOC(=O)c1ccc(Nc2nc(C(=O)OCC)nc3ccccc23)cc1,i,i,i,i,?,i
Cc1ccc(NC(=O)CCc2c(C)nn(-c3ccc(N4CCCCC4)nn3)c2C)cc1F,nt,7.94µM,?,i,nt,i
CCc1c(C)c2ccc(O)c(CN3CCN(c4ccc(OC)cc4)CC3)c2oc1=O,nt,10µM,?,i,nt,i
Cc1ccc(N(CC(=O)N2CCN(c3cccc(Cl)c3)CC2)S(=O)(=O)c2c(C)noc2C)cc1,i,i,i,i,?,i
CCOC(=O)N1CCc2c(sc3c2c(=O)n(-c2ccc(Cl)cc2)c(=O)n3CC(=O)Nc2ccccc2)C1,13µM,i,i,i,?,i
SMILES,S16 viability,p53null 39C kill,p53null 32C tox,SKOV3 invasion,PMP22 txn prim,pS6 MEF inh
Cc1ccc(NC(=O)c2cc(-c3ccc(Br)s3)nc3ccccc23)cc1F,31.6µM,i,i,i,?,i
O=C(O)C(O)Cc1ccc(O)c(O)c1 (centres undefined),nt,nt,nt,i,nt,nt
Cc1ccc(OC(=O)c2cc(-c3ccc(Cl)cc3)on2)c(C)c1,i,i,i,i,i,i
CSc1ccc(CCNC(=O)CCCn2c(=O)c3cccn3c3ccccc32)cc1,i,13µM,i,i,i,?
Cc1ccc(CS(=O)(=O)c2ncc(Cl)c(C(=O)Nc3nnc(C(C)C)s3)n2)cc1,?,?,i,?,8.9µM,15µM
Cc1cccc(Cn2nnc3c(=O)[nH]c(C4CCCN(C(=O)c5ccc(C(C)(C)C)cc5)C4)nc32)c1 (centres undefined),?,20µM,?,?,i,i
CN(C)C(=O)c1ccc(S(=O)(=O)c2ccc(NC(=O)[C@@](C)(O)C(F)(F)F)c(Cl)c2)cc1,nt,nt,nt,i,nt,nt
CC(C)NC(=O)C1CCN(C(=O)c2cc3sccc3n2Cc2ccc(Cl)cc2)CC1,?,i,i,i,9.5µM,i
O=C(NC1CCCCC1)c1ccc(Cn2c(SCc3ccccc3F)nc3cccnc32)cc1,?,i,i,i,i,i
Cc1ccc(C(=O)Nc2cc3cc(Cl)ccc3oc2=O)cc1,i,i,i,i,6.5µM,i
Cc1c2cnn(-c3ccccc3)c(=O)c2c(C)n1C(C)C(=O)NCc1cccc(Br)c1 (centres undefined),i,i,i,i,?,i
COc1ccccc1-c1c(C)nn2c(N3CCN(c4ccc(Cl)cc4)CC3)cc(C)nc12,i,i,i,i,i,i
C=CCOc1c(Br)cc(CNc2ccc(NC(=O)C(C)C)cc2)cc1OCC,nt,nt,i,nt,nt,nt
CCCN(CCC)CC(O)Cn1cc(/C=C/C(=O)c2ccc(OCC)cc2)c2ccccc21 (centres undefined),?,20µM,?,i,?,?
